Data taken from PubChem BioAssay (EPA / NIEHS).
The source made the active and inactive calls. The calls were made as follows: active = hit-call score of the fitted dose curve at least 0.9, where 1 is the maximum; inactive = score below 0.9.

Each compound was assayed on E-selectin (Homo sapiens) (UniProt P16581) (assay: BSK_SAg_Eselectin: BioMAP Diversity Plus: SAg Assay for Eselectin Biomarker Activity (AID 2283091)). Conditions: primary human HUVEC with PBMC; actives raise or lower the signal.
Sequence of E-selectin (Homo sapiens) (P16581 whole entry, looked up): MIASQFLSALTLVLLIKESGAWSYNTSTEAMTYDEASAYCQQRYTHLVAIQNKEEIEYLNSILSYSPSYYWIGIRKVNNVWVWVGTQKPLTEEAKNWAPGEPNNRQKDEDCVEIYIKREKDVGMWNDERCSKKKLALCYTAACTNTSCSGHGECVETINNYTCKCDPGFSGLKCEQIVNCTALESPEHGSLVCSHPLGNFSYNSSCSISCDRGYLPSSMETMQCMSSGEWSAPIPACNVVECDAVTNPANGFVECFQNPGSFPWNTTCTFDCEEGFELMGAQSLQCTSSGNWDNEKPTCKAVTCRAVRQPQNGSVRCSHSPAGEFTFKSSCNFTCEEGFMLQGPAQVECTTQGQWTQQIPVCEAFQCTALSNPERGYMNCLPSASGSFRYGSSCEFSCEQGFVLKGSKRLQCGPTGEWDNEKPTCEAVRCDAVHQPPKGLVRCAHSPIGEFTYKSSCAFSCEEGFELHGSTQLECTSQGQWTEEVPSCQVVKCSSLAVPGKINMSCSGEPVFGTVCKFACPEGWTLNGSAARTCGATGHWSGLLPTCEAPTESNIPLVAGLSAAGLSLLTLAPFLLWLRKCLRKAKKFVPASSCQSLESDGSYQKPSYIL
Description: BSK_SAg is a cell-based, multiplexed-readout assay that uses umbilical vein endothelium and peripheral blood mononuclear cells, a human vascular primary cell co-culture, with measurements taken at 24 hours after chemical dosing in a 96-well plate.BSK_SAg_Eselectin is an assay component measured in the BSK_SAg assay. It measures E-selectin antibody related to regulation of gene expression using ELISA technology.Data from the assay component BSK_SAg_Eselectin was analyzed into 1 assay endpoint. This assay endpoint, BSK_SAg_Eselectin, was analyzed with bidirectional fitting relative to DMSO as the negative control and baseline of activity. Using a type of binding reporter, gain or loss-of-signal activity can be used to understand changes in the signaling as they relate to the gene SELE. Furthermore, this assay endpoint can be referred to as a primary readout, because this assay has produced multiple assay endpoints where this one serves a signaling function. To generalize the intended target to other relatable targets, this assay endpoint is annotated to the cell adhesion molecules intended target family, where the subfamily is selectins.
The levels of cell surface (or secreted, indicated by the prefix "s") biomarker endpoints were measured by ELISA. Overt cytotoxicity to cells in confluent adherent cultures (all systems other than the BT system) was assessed by measuring total protein levels using sulforhodamine B (SRB) staining in parallel cultures at the time of biomarker measurements, indicated as SRB endpoints. For proliferation assays for adherent cell types, individual cell types are cultured at sub-confluence and relative cell numbers quantified by SRB staining at time points optimized for each system (48 h: 3C and CASM3C systems; 72 h: BT and HDF3CGF systems; 96 h: SAg system). SRB was performed by staining cells with 0.1% SRB after fixation with 10% TCA and reading wells at 560 nm.Viability and proliferation of PBMC (T cells) was quantified by Alamar Blue reduction for the SAg and BT systems. For PBMC viability (referred to as PBMC Cytotoxicity within the assay endpoint names), cells were plated (75,000/well in a 96-well plate) and then chemical samples added for 1 h before addition of activators, SEB and TSST-1 (20 ng/mL final concentration each). Cells were incubated for 90 h. Then, Alamar Blue (20 uL/well) (Invitrogen, Cat DAL1100) was added for 6 h, and the plates were read with a fluorescence microplate reader at 546/580 nm (excitation/emission). For PBMC proliferation, cells were plated and activated as above but incubated for only 16 h prior to addition of Alamar Blue. Plates were read after 6 h.

| Compound | outcome | AC50 |
| --- | --- | --- |
| CC(=NC#N)N(C)Cc1ccc(Cl)nc1 | inactive |  |
| FC(F)C(F)(F)OCC(Cn1cncn1)c1ccc(Cl)cc1Cl (stereo not given) |  | 25.7 µM (active) |
| CCCCOC(=O)c1ccccc1C(=O)O | inactive |  |
| C#CC(C)(C)NC(=O)c1cc(Cl)cc(Cl)c1 | inactive |  |
| CCOP(=S)(OCC)OC(Cl)C(Cl)(Cl)Cl (stereo not given) |  | 31.2 µM (active) |
| CC(C)=CC1C(C(=O)OCN2C(=O)C3=C(CCCC3)C2=O)C1(C)C (stereo not given) |  | 14.4 µM (active) |
| C#CCC1=C(C)C(OC(=O)C2C(C=C(C)C)C2(C)C)CC1=O (stereo not given) |  | 31.3 µM (active) |
| CCc1cccc(C)c1N(C(=O)CCl)C(C)COC (stereo not given) | inactive |  |
| COP(=O)(OC)OC(Br)C(Cl)(Cl)Br (stereo not given) |  | 22.7 µM (active) |
| CCOP(=S)(OCC)SCCSCC | inactive |  |
| C[N+]1(C)CCCCC1 | inactive |  |
| CNC(=O)ON=C(SC)C(=O)N(C)C | inactive |  |
| CC[C@H](C)[C@H]1O[C@]2(C=C[C@@H]1C)C[C@@H]1C[C@@H](C/C=C(\C)[C@@H](O[C@H]3C[C@H](OC)[C@@H](O[C@H]4C[C@H](OC)[C@@H](NC)[C@H](C)O4)[C@H](C)O3)[C@@H](C)/C=C/C=C3\CO[C@@H]4[C@H](O)C(C)=C[C@@H](C(=O)O1)[C@]34O)O2 |  | 4.95 µM (active) |
| CCCOc1nn(C(=O)NS(=O)(=O)c2ccccc2C(=O)OC)c(=O)n1C | inactive |  |
| CCCSP(=O)(OCC)SCCC | inactive |  |
| CCOP(=O)(NC(C)C)Oc1ccc(SC)c(C)c1 (stereo not given) | inactive |  |
| CCOP(=S)(Oc1cnc(C(C)(C)C)nc1)OC(C)C (stereo not given) |  | 31.4 µM (active) |
| COP(=O)(OC)C(O)C(Cl)(Cl)Cl (stereo not given) |  | 32.5 µM (active) |
| CCOP(=S)(OCC)Oc1cc(C)nc(C(C)C)n1 | inactive |  |
| CCOC(=O)CC(SP(=O)(OC)OC)C(=O)OCC (stereo not given) | inactive |  |

| Compound | outcome | AC50 |
| --- | --- | --- |
| CCOP(=S)(OCC)Oc1ccc([N+](=O)[O-])cc1 |  | 32.8 µM (active) |
| CNC(=O)ON=C(C)SC | inactive |  |
| CCc1cnc(C2=NC(C)(C(C)C)C(=O)N2)c(C(=O)O)c1 (stereo not given) | inactive |  |
| COc1cc(OC)nc(Sc2cccc(Cl)c2C(=O)O)n1 | inactive |  |
| CN(C)NC(=O)CCC(=O)O | inactive |  |
| Cc1cc(C2CC2)nc(Nc2ccccc2)n1 |  | 34.4 µM (active) |
| CCCCOC(=O)[C@@H](C)Oc1ccc(Oc2ccc(C#N)cc2F)cc1 | inactive |  |
| Nc1c(Cl)cc([N+](=O)[O-])cc1Cl |  | 10.1 µM (active) |
| CNc1cnn(-c2cccc(C(F)(F)F)c2)c(=O)c1Cl |  | 19.2 µM (active) |
| CC(COc1ccc(Oc2ccccc2)cc1)Oc1ccccn1 (stereo not given) | inactive |  |
| CCc1cccc(CC)c1N(COC)C(=O)CCl |  | 14.2 µM (active) |
| S=C1NCCN1 | inactive |  |
| CCCSP(=O)(OCC)Oc1ccc(Br)cc1Cl (stereo not given) |  | 25.5 µM (active) |
| CN(C)C(=O)Nc1cccc(C(F)(F)F)c1 | inactive |  |
| C=C(C)[C@H]1Cc2c(ccc3c2O[C@@H]2COc4cc(OC)c(OC)cc4[C@@H]2C3=O)O1 |  | 4.05 µM (active) |
| CCC(CC)Nc1c([N+](=O)[O-])cc(C)c(C)c1[N+](=O)[O-] |  | 22.7 µM (active) |
| CCOC(=O)COc1cc(-c2nn(C)c(OC(F)F)c2Cl)c(F)cc1Cl | inactive |  |
| CC(C)N(C(=O)SCC(Cl)=C(Cl)Cl)C(C)C |  | 31.8 µM (active) |
| CCOP(=O)(SC(C)CC)N1CCSC1=O (stereo not given) | inactive |  |
| CNC(=O)Oc1cccc2c1OC(C)(C)O2 |  | 15 µM (active) |
